Measured values: PubChem BioAssay AID1903 (Southern Research Specialized Biocontainment Screening …, 2009)
About 1,200 (0.39%) of roughly 310,000 compounds were called active. No rule for the calls is given here. These entries were drawn from the full list. Entries with a potency or affinity are not part of this list.

molecular target: Large T antigen (Simian virus 40) (UniProt P03070); test: TAg ATPase/helicase activity blockers – biochemical (AID 1903); settings: SV40 large T antigen ATPase/helicase inhibition assay; at 20 µM; stronger effect = higher value
Sequence (P03070 whole entry, looked up): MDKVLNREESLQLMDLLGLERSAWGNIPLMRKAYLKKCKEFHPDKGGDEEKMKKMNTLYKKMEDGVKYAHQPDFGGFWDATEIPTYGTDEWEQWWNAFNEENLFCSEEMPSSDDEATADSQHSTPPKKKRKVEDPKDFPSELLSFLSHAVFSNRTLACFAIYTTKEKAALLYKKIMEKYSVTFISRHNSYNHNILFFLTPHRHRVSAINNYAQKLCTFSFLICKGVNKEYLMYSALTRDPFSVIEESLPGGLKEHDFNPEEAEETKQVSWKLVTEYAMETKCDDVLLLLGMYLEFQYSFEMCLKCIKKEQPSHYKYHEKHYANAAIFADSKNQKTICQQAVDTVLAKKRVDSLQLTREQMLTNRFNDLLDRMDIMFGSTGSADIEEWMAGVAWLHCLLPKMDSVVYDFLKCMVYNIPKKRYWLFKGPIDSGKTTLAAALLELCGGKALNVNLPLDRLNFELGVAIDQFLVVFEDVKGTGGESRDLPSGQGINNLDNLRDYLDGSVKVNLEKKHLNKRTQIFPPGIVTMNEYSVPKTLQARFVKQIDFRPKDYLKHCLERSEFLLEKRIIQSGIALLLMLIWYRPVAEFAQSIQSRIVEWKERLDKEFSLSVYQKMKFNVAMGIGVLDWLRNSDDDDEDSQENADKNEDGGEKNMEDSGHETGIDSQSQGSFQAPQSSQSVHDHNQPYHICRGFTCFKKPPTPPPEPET

inhibition, inactive:
Cc1cc(NC(=O)C(=O)c2c(C)[nH]c3ccccc23)no1 3.99%
CCOc1ccc2nc(NC(=O)CC3Oc4ccccc4NC3=O)sc2c1 (configuration not stated) 7.51%
O=C(COC(=O)c1ccccc1SCC(=O)N1CCCC1)NC1CCCCC1 7.38%
CC1(C)CC(=O)C/C(=N/NC(=O)COc2ccc3ccccc3c2Br)C1 8.99%
C/C(CC(=O)Nc1ccc2c(c1)OCCO2)=N\NC(=O)Cc1ccccc1 9.69%
O=C(CCCN1C(=O)/C(=C\c2ccco2)SC1=S)Nc1ccc2ccccc2c1 18.2%
CC(C(=O)Nc1ccc(O)cc1C(=O)O)N1C(=O)/C(=C\c2cccs2)SC1=S (configuration not stated) 38.1%
O=C(CCCN1C(=O)/C(=C/c2cccs2)SC1=S)Nc1ccc(O)c(C(=O)O)c1 29.5%
CCN(C(=O)C(C)N1C(=O)/C(=C/c2ccco2)SC1=S)C1CCS(=O)(=O)C1 (configuration not stated) 33.8%
Cc1ccc2nc(N3CCN(c4ccccc4)CC3)c(C=O)c(=O)n2c1 3.59%
CCn1cc(S(=O)(=O)CC(=O)N2CCc3ccccc32)c2ccccc21 16.3%
COCC(C)n1c(SCc2nc(N)nc(Nc3ccccc3C)n2)nc2ccccc2c1=O (configuration not stated) 23%
COc1cccc(/C=C2\C(=O)N(c3cccc(C)c3)C(=O)c3ccccc32)c1 11%
COc1cccc(N2C(=O)/C(=C\c3cccs3)NC2=S)c1 24%
COc1cccc(NCc2ccc([N+](=O)[O-])s2)c1 20.9%
COc1cccc(/C=C2/C(=O)NN(c3ccccc3)C2=O)c1 26.6%
COc1ccc(NC(=O)CCNC(=O)c2ccco2)cc1OC 0.95%
O=C(O)C1CCCN1C(=O)Nc1ccccc1 (configuration not stated) 4.07%
CN1CCN(CC(=O)O)CC1 17.9%
COc1ccc2c(c1)[nH]c1c(=O)n(CCC3=CCCCC3)cnc12 9.61%
CCOC(=O)N1CCC(Nc2ccc(N3C(=O)C4CCCCC4C3=O)cc2[N+](=O)[O-])CC1 (configuration not stated) 10.6%
COC(=O)CCc1ccc(O)cc1 4.8%
COc1ccc(C(=O)CCc2ccccc2)c(O)c1 7.01%
Cc1ccsc1CNC(=O)c1c(-c2ccccc2)noc1C 2.94%
O=C1CNC(=S)N1CCCc1ccccc1 5.18%
O=C1CNC(=S)N1CCc1ccc(Cl)cc1 6.29%
COc1ccc(-c2cc(C(F)(F)F)nc(SCC(=O)NCCCN3CCOCC3)n2)cc1 9.25%
CN1C(=O)NC(c2ccc(O)cc2)C2=C1CN(c1ccccc1)C2=O (configuration not stated) 6.82%
Cc1ccc(N2CC3=C(C2=O)C(c2ccccc2)NC(=O)N3C)cc1 (configuration not stated) 5.38%
CN1CCc2c(sc3c2c(=O)n(-c2ccccc2)c2n[nH]c(=S)n32)C1 25.6%
Cc1nnc2n(Cc3ccccc3)c(=O)c3c4c(sc3n12)COC(C(C)C)C4 (configuration not stated) 7.22%
CSc1nnc2n(-c3ccc(C)cc3)c(=O)c3c4c(sc3n12)COC(C(C)C)C4 (configuration not stated) 10.7%
Cc1nnc2n(-c3ccccc3)c(=O)c3c4c(sc3n12)COC(C(C)C)C4 (configuration not stated) 5.27%
O=C(O)c1nn2c(c1Br)NC(c1ccccc1)CC2C(F)(F)F (configuration not stated) 3.96%
COc1ccc(C(=O)NNC(=O)C2CCCN(C3CC(=O)N(c4ccccc4)C3=O)C2)cc1 (configuration not stated) 9.48%
C/C(=N/NC(=O)NC12CC3CC(CC(C3)C1)C2)c1ccccc1 6.61%
Cc1ccc(NCC(O)Cn2cnc3c2c(=O)n(C)c(=O)n3C)cc1 (configuration not stated) 16.6%
Cn1c(=O)c2c(ncn2CC(O)CNc2ccc(F)cc2)n(C)c1=O (configuration not stated) 5.3%
CCOC(=O)C1CCN(C(=S)Nc2ccccc2)CC1 11.3%
Cc1c(C(=O)OCC(C)C)[nH]c2c1C(=O)CC(c1cccs1)C2 (configuration not stated) 22.8%
CCOC(=O)C1=C(C)NC(c2cccs2)C(=O)N1 (configuration not stated) 6.75%
COc1ccccc1N/N=C/c1ccc2c(c1)OCO2 5.16%
CCN(CC)C(=O)Nc1ccccc1C 3.88%
COc1ccc(-c2cn[nH]c2-c2ccc(O)cc2O)cc1 25.6%
COc1ccccc1-c1cn[nH]c1-c1ccc(O)cc1O 36.1%
CC/C(=N/O)C(=O)c1ccc(Br)cc1 8.42%
Cc1ccccc1NC(=O)COC(=O)/C=C/c1cccc(C(F)(F)F)c1 3.86%
O=[N+]([O-])c1cc(S(=O)(=O)NC2=NCCCCC2)ccc1Cl 6.57%
O=Nc1ccc(NOC(=O)c2ccccc2)cc1 19.7%
O=C(N=Nc1ccc(NOC(=O)c2ccccc2Br)cc1)c1ccccc1O 11.6%
O=C(O)C1CCN(C(=O)c2cccc3ccccc23)CC1 4.64%
CCc1ccccc1N1CC(C(=O)O)CC1=O (configuration not stated) -0.59%
Cc1cc(N2CCOCC2)nc2ccc(NC(=S)NC(C)C)cc12 4.55%
COc1ccc(NC(=O)/C=C/c2cc(OC)c(OC)c(OC)c2)cn1 7.41%
CS(=O)(=O)N(CC(=O)NC1CC1)C1CCCCC1 7.67%
Cc1csc(-c2cnn(-c3ccccc3)c2NC(=O)c2cccc(C(F)(F)F)c2)n1 0.685%
O=S(=O)(c1ccc(N2CCOCC2)c(Cl)c1)N1CCOCC1 7.49%
Cc1ccc(C)n1-c1cc(S(=O)(=O)N2CCOCC2)ccc1N1CCCC1 1.24%
N#Cc1cc(S(=O)(=O)N2CCOCC2)ccc1N1CCOCC1 7.94%
O=[N+]([O-])c1cc(S(=O)(=O)N2CCOCC2)ccc1N1CCCC1 -2.39%
CCSC1=C(C#N)C(c2cccc(Br)c2)CC(=O)N1 (configuration not stated) 1.17%
CCOC(=O)c1[nH]c2ccc(OC)cc2c1N=CN(C)C 16.9%
CCn1nnnc1SCC(=O)Nc1cccc(NC(C)=O)c1 0.63%
Cc1ccc2nccc(C(=O)N3CCCC(Nc4ccc(F)cc4)C3)c2c1 (configuration not stated) 14%
Cc1ccc(-c2noc(C3CCCN(C(=O)c4ccccc4Br)C3)n2)o1 (configuration not stated) 15.6%
O=C(Nc1ccccc1)C1CC(=O)N(Cc2ccccc2)C1 (configuration not stated) 27.5%
CC(=O)Nc1ccc(NC(=O)C2CC(=O)N(Cc3ccccc3)C2)cc1 (configuration not stated) 27.7%
COc1ccc2nc(N3C(=O)CC(Cc4cc(C)cc(C)c4)C3=O)sc2c1 (configuration not stated) -1.29%
COc1ccc(OCc2cc(C(=O)NC3CCOCC3)no2)c2ccccc12 12%
O=C1C2C(C(=O)N1Cc1ccco1)C1C=CC2C12CC2 (configuration not stated) -1.46%
COC(=O)C1=C(C)N(Cc2ccco2)C(=O)C1 23.9%
O=C1CC(=O)N(Cc2cccs2)C(=O)N1 22.2%
O=C1c2ccccc2C(=O)N1Cc1ccco1 4.84%
COc1ccc(S(=O)(=O)N2CCCC(C(=O)N3CCOCC3)C2)cc1OC (configuration not stated) 7.49%
CN(C)c1ccc(C(=O)N2CCN(c3cc(C(F)(F)F)nc4ccccc34)CC2)cc1 16.5%
Cc1ccc(Cc2c(C)nc3nc(SCC(=O)NCCCN4CCCC4)nn3c2C)cc1 9.31%
O=C1C(=O)N(Cc2cccnc2)C(c2ccc(Br)cc2)/C1=C(\O)c1ccc2c(c1)OCCO2 (configuration not stated) 8.89%
CN(C)c1ncc(/C=C2/C(=O)NC(=S)N(C3CCCCC3)C2=O)cn1 10.9%
O=C1/C(=C/c2cccs2)NC(=S)N1C1CC1 9.13%
CN(C)c1ccc(/C=C/c2cc[n+](C)cc2)cc1 7.41%
CN(C)c1ccc(/C=C/c2ccncc2)cc1 25.2%
Cn1c(CCc2nc3ccccc3[nH]2)n[nH]c1=S 9.76%
CC(=O)NC1(c2ccccc2)CCN(C(=O)N2CCOCC2)CC1 4.59%
Cc1c(NS(=O)(=O)c2ccccc2F)c(=O)n(-c2ccccc2)n1C 3.58%
O=C(Nc1ccc2c(c1)CCC2)c1cccc(OC(F)F)c1 15.1%
CC(=O)Nc1ccc(NC(=O)CS(=O)(=O)c2cn(CC(=O)N3CCC(C)CC3)c3ccccc23)cc1 21.1%
O=Cc1coc2ccc3ccccc3c2c1=O 12.7%
NC(=S)N/N=C/c1coc2c(ccc3ccccc32)c1=O 10.7%
CC(C)Cn1c(=O)c2c(nc3n2CC(C)CN3Cc2ccccc2)n(C)c1=O (configuration not stated) 9.7%
Cc1cc(C)n(-c2nc3ccccc3c(=O)n2OCC(=O)Nc2c(C)cccc2C)n1 1.06%
O=C1c2cccnc2C(=O)N1Cc1ccc(S(=O)(=O)N2CCN(c3ccccc3)CC2)cc1 -3.05%
CCc1ccccc1NC(=O)C1CCCN(c2ncnc3onc(-c4ccc(F)cc4)c23)C1 (configuration not stated) 4.3%
COc1ccc(NC2CCCN(Cc3cccc4cnccc34)C2)cc1 (configuration not stated) 30.9%
COc1ccc(NC2CCCN(C(=O)CCc3ccncc3)C2)cc1OC (configuration not stated) 35.9%
COc1cc(/C=C2\SC(c3ccccc3)=NC2=O)cc(Cl)c1O 33.2%
COc1ccc(Br)cc1/C=C/C(=O)NC(=S)Nc1ccc(Cl)c(C(=O)O)c1 25.5%
CC(=O)Nc1ccc2oc(-c3cc(F)c(F)cc3Cl)nc2c1 0.785%
